Experimental data published in the OligoGym collection.

Each sequence was assayed against RNPEPL1 (assay: pooled miR-30 sensor sort-seq; sequence = guide strand). Conditions: shRNA.
Note: reference of the scale not given here.

| Sequence | sensor-assay potency score (higher = more potent) |
| --- | --- |
| TGGCAGGAAGACAATGTCGTAC | -1.01 |
| TTCTCGTAGGTGAACAGGTTCA | -0.738 |
| TAGTACACGAAGCAGTAGCCCT | -0.845 |
| TACAAGAGACAGGCTGTCCTGT | 0.345 |
| TACTTCTCCACATAGGCTCGGA | -0.423 |
| TGAACTTGTACTTCTCCACATA | -0.899 |
| TCTGTGTCTGCTTCAGCCTTGC | 0.0808 |
| TTGTACTTCTCCACATAGGCTC | -0.15 |
| TAGGTGAACAGGTTCATCAGGT | 0.726 |
| TTCTGCGGTCCACAGCTGGAAA | -1.5 |
| TCAGGATAGTAGTCGTTGCGGA | -0.665 |
| TAGGTCTCGGTGGTGATACGGC | -0.874 |

What follows are sequences tested against ROBO3 in the same assay as above. Conditions: shRNA.

| Sequence | sensor-assay potency score (higher = more potent) |
| --- | --- |
| TGTAGGTCCAACATTGTCCAGC | -0.683 |
| TTTATAAACAAGTCTCAGGTGG | -0.186 |
| TTCATCTGGGTGGAGCACCCGC | -0.884 |
| TTGTAATATCTGTCGTCCGGGT | -0.931 |
| TTGGGCTTGCACCTTGATCTGG | -0.739 |
| TCTTAGCACAGTACTTTGCTGG | -0.938 |
| TAGCACAGTACTTTGCTGGCTT | 0.438 |
| TTGGCCATTGTCTTGAACTGGA | -0.232 |
| TTCGTTGTAATATCTGTCGTCC | 0.714 |
| TTTCCTTTGGTCTCGCACTGGA | -0.00997 |
| TTCAGCTGCCGCACTCTCCCGT | -0.447 |
| TTGTCTTGAACTGGAGGTCATC | -1.28 |

These sequences were tested against ROCK2 in the same assay as above. Conditions: shRNA.

| Sequence | sensor-assay potency score (higher = more potent) |
| --- | --- |
| TAGATGTCCATGTTTATCCAAG | -1.07 |
| TAAAGCATTGGTTTCATCCAGT | 0.0253 |
| TTTATCTGCTAGTCGTGCCTTT | 0.209 |
| TAACTTGGCAGTCTCCAGCAGG | -1.05 |
| TCTATTGTTAGATTCCAGCTGC | 0.544 |
| TTGAGAAATACTGTTCTGCTTC | 0.537 |
| TTTTGCTGTATCTTCATTGAAG | -0.765 |
| TTCTGCTTCGAGCTGATCCTGG | -0.437 |
| TATTTTTATCTGCTAGTCGTGC | -0.412 |
| TTTTCTGACATTTTTAGTGTGT | 0.278 |
| TTTCTAACTGTCTTAATGCTGA | -0.42 |

The sequences below were run against ROPN1 in the same assay as above. Conditions: shRNA.

| Sequence | sensor-assay potency score (higher = more potent) |
| --- | --- |
| TATGGTCACATGATAAGACCTC | -0.256 |
| TACAAGAAAATTGATTTTGGGT | 0.726 |
| TTCTGAAGTACAATCATCTCTG | 0.437 |
| ATTCTGAAGTACAATCATCTCT | 0.029 |
